The values that follow come from PubChem BioAssay (NCI).

What all share (assay): NCI-60 one-dose screen, 48 h (100 = growth as untreated, 0 = no growth, -100 = all killed)
Common to all, as to conditions: 10 µM unless noted

Experiment [1] relates to DU-145 prostate.
For experiment [2], the system named is K-562 leukemia.
Experiment [3] deals with MALME-3M melanoma.
For experiment [4], the system named is MDA-MB-231 breast.
Experiment [5] deals with RXF 393 renal.
The test system of experiment [6] is SF-268 CNS.
Experiment [7] concerns SF-295 CNS.
Experiment [8] deals with SF-539 CNS.
Experiment [9] relates to UACC-257 melanoma.
Experiment [10] relates to M14 melanoma.
The subject of experiment [11] is HCT-15 colon.
Experiment [12] deals with HT29 colon.
Experiment [13] relates to SNB-75 CNS.
The subject of experiment [14] is SNB-19 CNS.
For experiment [15], the system named is U251 CNS.
The subject of experiment [16] is PC-3 prostate.
The subject of experiment [17] is SK-MEL-5 melanoma.
The subject of experiment [18] is UACC-62 melanoma.
Experiment [19] deals with LOX IMVI melanoma.
The subject of experiment [20] is SK-MEL-28 melanoma.

Structures are written as SMILES. The panel holds about 83,000 compounds, 20% with a hit somewhere; the sample as a whole holds those more often.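 48-hour exposure, single concentration, 96-well plates; percent growth endpoint where 0 means no net growth. Active: below 10.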 Unmarked numbers belong to inactive results. Activity calls are given as the source filed them.

For the compound `c1nc(N2CCOCC2)c2[nH]ccc2n1`, the growth was 106% in experiment [1]; 92.7% in experiment [2]; 109% in experiment [3]; 107% in experiment [4]; 117% in [5]; 102% in experiment [6]. In addition, the growth is 112% in experiment [7]; 111% in experiment [8]; 105% in experiment [9]; 103% in experiment [10]; 105% in experiment [11]; 96% in experiment [12]. Also, the growth was 97.6% in [13]; 107% in [14]; 100% in experiment [15]; 107% in experiment [16]; 111% in experiment [17]; 103% in experiment [18]. Besides, the growth in experiment [19] was 99.8%.

On to `O=c1[nH]cnc2c1ccn2C1OC(CO)C(O)C1O` (stereo not drawn), for which the growth was 18.4% in experiment [1]; 65.4% in experiment [2]; 81.3% in experiment [3]; 45.3% in experiment [4]; 43.1% in [5]; 76% in experiment [6]. The growth in experiment [7] was 69.2%; in experiment [8] it was 80.4%; in experiment [9] it was 86.2%; in experiment [10], 55.9%; in experiment [11], 45.5%; in experiment [12] it was 65.9%. The growth was 74.6% in experiment [13]; 78.3% in experiment [14]; 81.2% in experiment [15]; 36.3% in [16]; 83.1% in experiment [17]; 73.3% in experiment [18]. Moreover, the growth in experiment [19] is 27.8%.

Take `CCc1ccc(NC(=O)N[C@@H](Cc2cc(F)cc(F)c2)C(=O)N[C@@H]2C(=O)N3C[C@H](O)C[C@H]3C(=O)N3CCOC[C@H]3C(=O)N[C@@H](C)C(=O)N3C[C@H](C)C[C@H]3C(=O)O[C@H]2C)cc1`: the growth in experiment [1] is 42.6%; in experiment [2] it was 24.7%; in experiment [3], 39.4%; in experiment [4], 16.1%; in [5] it was 88.1%; in experiment [6] it was 29.1%. In addition, the growth in [7] is 81.9%; in experiment [8] it was 55.8%; in experiment [9], 21.5%; in experiment [10], 84.8%; in experiment [11] it was 108%; in experiment [12] it was 31.2%. For the same compound, the growth in [13] is 8.76% (active); in experiment [14] it was 20.2%; in [15], 24.8%; in [16], 14.4%; in experiment [17], 85%; in [18], 29.7%. Also, in experiment [19], the growth is 41.6%.

`CC(C)C1=NOC(=O)C1=Cc1cn(-c2ccco2)nc1-c1ccccc1`: the growth in experiment [1] is 94.6%; in [2], 62.1%; in experiment [3], 104%; in [4], 92%; in experiment [5], 80.6%; in experiment [6], 90.5%. Also, the growth in [7] is 99.2%; in [8], 99.9%; in [9], 106%; in experiment [10] it was 85.6%; in experiment [11], 77.8%; in experiment [12] it was 86.3%. For the same compound, the growth was 80.8% in [13]; 89.8% in experiment [14]; 75.6% in experiment [15]; 78% in [16]; 95.3% in [17]; 87.6% in experiment [18]. Besides, the growth in experiment [19] was 39.3%.

Turning to `N#C/C(C(=O)c1ccccc1)=C1/C(=O)Nc2ccccc21`, the growth in experiment [1] is 105%; in [2] it was 88.6%; in experiment [3], 108%; in experiment [4] it was 93.2%; in experiment [5], 113%; in [6] it was 95.7%. The growth in [7] was 98.5%; in experiment [8], 97.3%; in experiment [9] it was 95.4%; in experiment [10] it was 35.6%; in experiment [11], 106%; in [12], 102%. Besides, the growth in [13] was 66.9%; in [14], 98.8%; in experiment [15] it was 103%; in [16] it was 97.6%; in [17] it was 95.6%; in [18], 94.6%. In experiment [19], the growth was 104%.

`Cc1ccc(NC(=S)/N=c2/n(-c3ccccc3)nc3n2CCN3C2=NCCN2)cc1`: the growth in experiment [1] was 111%; in [2], 121%; in experiment [3], 113%; in [4], 92.9%; in [5] it was 101%; in [6], 109%. The growth was 99.3% in [7]; 102% in experiment [8]; 109% in [9]; 82.8% in [10]; 107% in experiment [11]; 99.1% in [12]. Moreover, the growth in experiment [13] was 80.6%; in [14], 119%; in experiment [15] it was 108%; in [16] it was 85.6%; in experiment [17], 101%; in [18] it was 99.2%. The growth in experiment [19] was 108%.

`CC[C@@](C)(NC(=O)[C@H](C)NC(=O)CCNC(=O)C(C)(C)NC(=O)[C@H](C)NC(=O)[C@@H]1CCCN1C(=O)[C@@](C)(CC)NC(=O)[C@H](Cc1ccccc1)NC(=O)C1CCCN1C(=O)C(C)(C)NC(=O)C1CCCN1C(=O)C(C)(C)NC(C)=O)C(=O)NCCC(=O)N[C@@H](CC(C)C)C(=O)NC(C)(C)C(=O)NCCC(=O)N[C@@H](CC(C)C)C(=O)NC(C)(C)C(=O)NC(C)(C)C(=O)N[C@@H](CC(C)C)C(=O)NCCC(=O)NCO` (stereo partly drawn): the growth in experiment [1] is -100% (active); in [2], -60.9% (active); in experiment [3] it was -84.9% (active); in [4], -88.5% (active); in [5], -97.5% (active); in [6], -96.8% (active). Besides, the growth in experiment [7] is -98.6% (active); in [8] it was -90% (active); in [9], -95.2% (active); in [10] it was -88.6% (active); in experiment [11] it was -99.4% (active); in experiment [12], -70.8% (active). Also, the growth in experiment [13] was -96.4% (active); in experiment [14], -87.2% (active); in experiment [15], -99.1% (active); in [16], -94.6% (active); in [17], -100% (active); in experiment [18] it was -75.3% (active). The growth in [19] was -100% (active).

Take `Cc1ccc(S(=O)(=O)N/N=C2\CC3CCC2(C)C3(C)C)cc1` (stereo not drawn): the growth in experiment [1] was 105%; in [2], 120%; in [3], 103%; in [4], 89%; in experiment [5], 89.4%; in experiment [6] it was 116%. Further, the growth in experiment [7] is 94%; in experiment [8], 102%; in experiment [9], 87.8%; in [10] it was 77.9%; in [11], 99.7%; in experiment [12], 108%. In addition, the growth is 81.8% in [13]; 98.1% in experiment [14]; 96.1% in experiment [15]; 86.2% in experiment [16]; 101% in experiment [17]; 77.2% in experiment [18]. The growth in experiment [19] is 92.3%; in experiment [20], 102%.
